# Most compounds without a hit are left out; they make up all but 17% or so of the library.
# TDP1 inh = blocks human tyrosyl-DNA phosphodiesterase 1; recombinant TDP1, AlphaScreen DNA substrate cleavage; Q9NUW8; Potency, µM (top dose mostly 130 µM), for inactives: at the highest dose activity change, negative = inhibition, usual class: inhibitors; AID 485290; 350,000 tested, 0.28% active; note: % is set by controls: 0 for no effect and ±100 for the full control effect; nearly all actives have a fitted effect of over 40% in size
# Target sequence (Q9NUW8 whole entry, looked up): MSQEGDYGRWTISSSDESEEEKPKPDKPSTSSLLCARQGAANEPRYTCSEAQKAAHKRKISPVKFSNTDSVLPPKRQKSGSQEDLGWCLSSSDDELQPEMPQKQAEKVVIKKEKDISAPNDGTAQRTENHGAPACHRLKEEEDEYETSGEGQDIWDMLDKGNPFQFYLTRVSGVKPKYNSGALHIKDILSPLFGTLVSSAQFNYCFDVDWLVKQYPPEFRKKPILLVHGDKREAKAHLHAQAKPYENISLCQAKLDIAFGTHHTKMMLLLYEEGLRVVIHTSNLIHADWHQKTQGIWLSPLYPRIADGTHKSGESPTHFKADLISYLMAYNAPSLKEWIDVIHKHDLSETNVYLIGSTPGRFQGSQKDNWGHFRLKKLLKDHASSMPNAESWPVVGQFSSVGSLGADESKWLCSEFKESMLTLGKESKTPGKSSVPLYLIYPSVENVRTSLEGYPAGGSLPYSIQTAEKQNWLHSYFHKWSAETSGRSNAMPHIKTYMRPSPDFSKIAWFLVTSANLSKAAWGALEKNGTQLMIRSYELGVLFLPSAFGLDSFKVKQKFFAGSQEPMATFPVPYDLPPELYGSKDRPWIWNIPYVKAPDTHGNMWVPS
#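 AlphaScreen read-out: signal falls as enzyme removes the 3' tyrosine-FITC from a 5'-biotinylated DNA oligo (15 nM, 5 min, RT). Enzyme was E. coli-made recombinant Tdp1 at 1 nM, exposed to compound for 15 min beforehand; beads 10 ug/ml, 10 min.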
# DT40 TDP1 no CPT = qHTS for Inhibitors of human tyrosyl-DNA phosphodiesterase 1 (TDP1): qHTS in cells in absence of CPT; Potency, µM (top dose mostly 46.2 µM), for the others: top-dose activity change, negative = growth inhibition, actives largely listed as inhibitors; 420,000 tested, 15% active; AID 686978, 2013; DT40 Tdp1-/- hTDP1 cells, no CPT, ATP luminescence, 48 h; note: % is set by controls: 0 for no effect and ±100 for the full control effect; nearly all actives have a fitted effect of over 55% in size
#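 A cellular qHTS used chicken DT40 cells lacking endogenous Tdp1 but carrying stably transfected human TDP1. Compounds were applied without camptothecin, and cell growth kinetics were judged by ATP-dependent luminescence after ≥48 hr.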
# ClpP mod = qHTS Assay for Activators of ClpP | ATP-dependent Clp protease proteolytic subunit (Bacillus subtilis (strain 168)), P80244 | purified B. subtilis ClpP, FRET peptide cleavage, 20 min | Potency, µM (series often up to 57.5 µM), without a hit: at the top dose activity change, negative = active | 340,000 tested, 1.9% active | AID 651965, 2013; active = well fitted falling curve with a large enough effect; inconclusive = small, poorly fitted or top-dose-only effect; inactive = no such curve, though single readings can be large or run the other way; note: the source files actives as falling curves though it sought activators and does not explain the sign; nearly all actives have a fitted effect of over 65% in size
#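 FRET quenching reversal measured ClpP activation: 10 microg/mL B. subtilis ClpP at pH 8 with the FRET-FV decapeptide, read at 430 nm after 320 nm excitation. The 20-min minus 0-min signal was scaled between DMSO/no-enzyme wells and ADEP (5.8 microM final).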
# DT40 TDP1 CPT = DT40-hTDP1 cell growth loss with CPT | 420,000 tested, 12% active | chicken DT40 Tdp1-/-;hTDP1 cells + 20 nM CPT, ATP luminescence, 48 h | Potency, µM (series often up to 46.2 µM), for inactives: at the top dose activity change, negative = growth inhibition, usual class: inhibitors; note: % is set by controls: 0 for no effect and ±100 for the full control effect; nearly all actives have a fitted effect of over 55% in size
#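 Chicken DT40 Tdp1-/- cells stably complemented with human TDP1 were seeded at 400 cells/well in medium containing 20 nM camptothecin, exposed to pin-transferred compounds, and grown at 37 °C for at least 48 hr. Viability was read as ATP luminescence.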
# Active calls of the source: *; ? = inconclusive; . = not tested or not shown; [ ] = another dose, or the depositor's remark. Unless noted, calls come from the whole dose curve; as a rule, active = well fitted curve in the direction sought with a large enough effect; inconclusive = small, poorly fitted or top-dose-only effect, or another doubt; inactive = no such curve, though single readings can be large; an effect the other way counts as inactive or inconclusive. Potency is the fitted concentration of half-maximal effect.
SMILES,TDP1 inh,DT40 TDP1 no CPT,ClpP mod,DT40 TDP1 CPT
CCOc1ccc(NC(=O)COC(=O)c2ccc(S(=O)(=O)N3CCOCC3)cc2)cc1,1%,8%,1%,-2%
O=C1CCc2cc([S+](=O)([O-])NC3CCOCC3)ccc2N1,1%,.,.,.
COc1ccc(C2(CNC(=O)Cc3ccccc3)CCCC2)cc1OC,0%,13µM*,1%,?
CCNC(=O)NCCCOc1cccc(CN2CCCCC2)c1,.,-6%,.,-18%
CCN(CC)CCOC(=O)c1ccc(NC(=O)c2cc3cccc(OC)c3oc2=O)cc1,9%,?,2%,21µM*
COc1ccc(C(=O)Nc2ccc3oc(-c4cccc(F)c4)nc3c2)cc1OC,1%,?,5%,?
CCC(c1nnnn1CCOC)N(Cc1cc2c(C)cc(C)cc2[nH]c1=O)CC1CCCO1 (centres undefined),2%,?,28µM*,?
COc1ccc(CCNC(=O)CCS(=O)(=O)Cc2ccccc2C)cc1OC,.,7%,0%,-5%
Cc1ccc(-c2nnc(SCC(=O)c3ccc(Cl)cc3)n2-c2ccccc2)cc1,-5%,8.2µM*,-3%,4.6µM*
Cc1ccc(-c2cc3c(N4CCN(c5cc(C)ccc5C)CC4)nccn3n2)cc1,5%,21µM*,-19%,23µM*
O=C(Nc1ccccc1N1CCN(C(=O)c2ccccc2)CC1)c1cc2ccccc2o1,7%,21µM*,10%,?
CCOc1cc(NC(=O)C2CC2)c(OCC)cc1NC(=O)c1cccnc1,5%,.,.,.
Cc1ccc(CNC(=O)[C@H](C)[C@H]2C[C@]2(C)[C@H](NC(=O)OCc2ccccc2)c2ccccc2)c(F)c1F,-1%,.,.,.
CCc1cccc(C)c1NS(=O)(=O)c1ccc2c(c1)CC(C)N2C(=O)C1CC1 (centres undefined),3%,?,0%,?
c1ccc(Oc2cc(-c3ccccc3)ncn2)cc1,-2%,-27%,-4%,-10%
CCOC(=O)N1CCN(C(=O)CCN2C(=O)/C(=C\c3cccc(OC)c3)SC2=S)CC1,.,15µM*,.,-96%
COc1cccc(CN(C)C(=O)CSCC(=O)Nc2ccc(C)cc2)c1OC,0%,12µM*,-18%,?
CCn1ncc(/C=N\NC(=O)c2csc3ccccc23)c1C,-1%,4.6µM*,-3%,2.6µM*
COc1ccccc1C1CC(c2cccc(NS(C)(=O)=O)c2)=NN1S(=O)(=O)c1ccccc1 (centres undefined),7%,-1%,3%,-5%
O=C(/C=C/c1ccc(S(=O)(=O)N2CCOCC2)cc1)NCCCn1ccnc1,5%,4%,1%,-3%
COc1cc2[nH]c(=S)nc(NCc3cccs3)c2cc1OC,6%,23µM*,.,-29%
COC(=O)c1ccc(NC(=O)c2sc3nc(-c4ccccc4)cn3c2C)cc1,6%,2.6µM*,23%,6.5µM*
CCOC(=O)C1=CCN(S(=O)(=O)c2ccc(C)cc2)C1c1ccc(Cl)c(Cl)c1 (centres undefined),.,?,0%,?
CCCC1OC2CC3C4CCC5=CC(=O)C=CC5(C)C4C(O)CC3(C)C2(C(=O)CO)O1 (centres undefined),9%,.,.,.
COCC(=O)N1CCC[C@@]2(CCN(C(=O)Nc3cccc(F)c3)C2)C1,.,-5%,.,11%
SMILES,TDP1 inh,DT40 TDP1 no CPT,ClpP mod,DT40 TDP1 CPT
CC1CCC2C(=O)N3C(CCC(C)C3c3ccccc3Br)C(=O)N2C1c1ccc(C#CCN(C)C)cc1 (centres undefined),10%[21 µM],.,.,.
Cn1cccc1C(=O)N1CCC2(CCN(C(=O)Nc3cccc(F)c3)CC2)CC1,.,?,.,23µM*
COc1ccc(Br)cc1CNC(=O)CN1C(=O)c2cccnc2Oc2ccc(C)cc21,-5%,12µM*,0%,?
CCOc1ccc(CCNC(=O)CCCc2nnc3n(C)c(=O)c4sccc4n23)cc1OCC,6%,8%,2%,-1%
CC1(C)CC2/C(CO)=C/C=C/[C@](C)(O)CC[C@]21O (some centres undefined),6%,-5%,.,10%
O=C(O)C1(c2ccccc2)CCN(S(=O)(=O)c2ccc(Cl)cc2)CC1,.,7%,-1%,11%
C=CCN(C(=O)C1CC(=O)N(C2CCCC2)C1)c1nc(-c2ccc(S(C)(=O)=O)cc2)cs1 (centres undefined),1%,15µM*,?,15µM*
COc1ccccc1C(=O)Nc1nnc(SCc2cc(=O)c3cc(Cl)ccc3[nH]2)s1,5%,?,-1%,?
O=C1NC(=S)S/C1=C\c1cc(Cl)ccc1Cl,.,?,-10%,21µM*
O=C(CC(=O)c1cccs1)c1ccncc1,.,29µM*,.,21µM*
O=C(/C=C/c1ccccc1)NC(=S)Nc1ccccc1C(=O)NC1CCCCC1,2%,?,-5%,?
COc1cc(Cl)c(C)cc1NC(=O)CSc1cc(-c2ccccc2)nc(C)n1,-2%,-17%,0%,-20%
CCC1(C2CCN(C(=O)c3csc(C(C)=O)c3)CC2)NC(=O)N(CCc2scnc2C)C1=O (centres undefined),.,-14%,.,12%[9.04 µM]
O=C(NCc1ccco1)c1cc([N+](=O)[O-])ccc1N1CCOCC1,2%,-20%,1%,-15%
CCOC(=O)C1(Cc2ccc(Cl)cc2)CCN(C(=O)CCc2ccncc2)CC1,3%,13µM*,.,-18%
CCOC(=O)c1ccc(-n2c(=S)sc3c(=O)[nH]c(C)nc32)cc1,3%,16µM*,-1%,?
CC(CNC(=O)C1CCN(C(=O)N2CCOc3ccc(Cl)cc32)CC1)c1ccccc1 (centres undefined),9%,16µM*,0%,?
COc1ccc(CNC(=O)C/C(C)=N/NC(=O)c2ccc(OC)cc2OC)cc1,6%[0.0935 µM],-4%,.,3%
COc1ccc(Cn2ccnc2SCC(=O)Nc2ccccc2OC)cc1,8%,?,1%,?
COc1ccc2cc(C(=O)N/N=C/c3sc4ccccc4c3O)ccc2c1,8%,7.3µM*,-18%,10µM*
CN(C)CCNc1ccc(-c2nn(C)c(=O)c3ccccc23)cc1[N+](=O)[O-],2%,23µM*,.,?
CC(C)(C)NC(=O)C(c1cc2ccccc2o1)n1c(=O)c(-c2ccco2)nc2ccccc21 (centres undefined),.,?,4%,?
CCOc1ccc(NC(=O)CSc2ccc(-c3cccnc3)nn2)cc1,1%,2%,2%,-8%
CCOC(=O)c1ccccc1NC(=O)CSc1ccc(-c2sc(C)nc2C)nn1,11%,12µM*,-5%,15µM*

# Compound activity as filed in PubChem.
